PubChem BioAssay (Tox21)
Values joined by “and” are separate entries in the source; they are usually repeats but may differ in a detail not shown here. Equal values may be shown once. A structure can be active in one record and inactive in another. Active and inactive are the calls of the source. A call without a number means that no potency is given here. Unless noted, the call rests on the fitted dose curve; in most records, active means well fitted curve in the direction sought with a large enough effect in the repeat runs; inconclusive means weak or mixed curves; inactive means no such curve, though single readings can be large; an effect the other way counts as inactive or inconclusive.

Assays:
[1] = qHTS assay to identify small molecule antagonists of the glucocorticoid receptor (GR) signaling pathway - cell viability counter screen (AID 720693); further: nearly all actives have a fitted effect of over 55% in size
[2] = qHTS assay for identifying genotoxic compounds that show differential cytotoxicity against isogenic chicken DT40 cell lines with known DNA damage response pathways - wild type cell line (AID 743012); further: nearly all actives have a fitted effect of over 60% in size; further: potency means the concentration at half of the fitted maximal effect
How it was run: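 CellTiter-Glo luminescence readout of viability in wild type DT40 cells after 40 h compound exposure at 37 C/5% CO2; 300 cells/well; reagent incubated 30 min at room temperature before reading.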

[3] = qHTS assay for identifying genotoxic compounds that show differential cytotoxicity against isogenic chicken DT40 cell lines with known DNA damage response pathways - Rev3 mutant cell line (AID 743014); further: nearly all actives have a fitted effect of over 55% in size; further: potency means the concentration at half of the fitted maximal effect
[4] = qHTS assay for identifying genotoxic compounds that show differential cytotoxicity against isogenic chicken DT40 cell lines with known DNA damage response pathways - Rad54/Ku70 mutant cell line (AID 743015); further: nearly all actives have a fitted effect of over 60% in size; further: potency means the concentration at half of the fitted maximal effect
[5] = qHTS assay to identify small molecule antagonists of the androgen receptor (AR) signaling pathway - cell viability counter screen (AID 743033; further: nearly all actives have a fitted effect of over 45% in size)
[6] = target: Androgen receptor (Homo sapiens) (UniProt P10275); assay: qHTS assay to identify small molecule antagonists of the androgen receptor (AR) signaling pathway (AID 743035; active means well fitted inhibition curve with a large enough effect in the signal ratio in the repeat runs, not every such curve was filed as active; inconclusive means weak or mixed curves, or effect the other way; inactive means no such curve, though single readings can be large or run the other way; the % refers to the signal ratio; further: potency means the concentration at half of the fitted maximal effect)
How it was run: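 AR-bla HEK293 reporter cells; 4 h settle at 37C/5% CO2; compound + R1881 agonist, 16 h at 37C; LiveBLAzer B/G FRET substrate 2 h RT; fluorescence intensity read. qHTS format.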

[7] = target: Androgen receptor (Homo sapiens) (UniProt P10275); assay: qHTS assay to identify small molecule agonists of the androgen receptor (AR) signaling pathway using the MDA cell line (AID 743040; further: nearly all actives have a fitted effect of over 20% in size); conditions: MDA-kb2 AR-luc cells, MMTV luciferase, 16 h; activity change: at 70.3 µM (top of the series), stronger effect = higher value
How it was run: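 Luciferase read-out, ONE-Glo, 30 min RT. Cells: MDA-kb2 AR-luc, MMTV promoter with AR and GR response elements. Compound exposure 16 h, 37C, 0% CO2, after 5 h pre-incubation. qHTS agonist mode.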

[8] = qHTS assay to identify small molecule antagonists of the androgen receptor (AR) signaling pathway using the MDA cell line - cell viability counter screen (AID 743041; further: nearly all actives have a fitted effect of over 45% in size)
How it was run: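 Cytotoxicity counter screen: MDA-kb2 AR-luc cells, compound + R1881, 16 h, 37C, 0% CO2; CellTiter-Fluor added at 15.5 h, fluorescence read after 30 min.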

[9] = target: Androgen receptor (Homo sapiens) (UniProt P10275); assay: qHTS assay to identify small molecule antagonists of the androgen receptor (AR) signaling pathway using the MDA cell line (AID 743042; further: nearly all actives have a fitted effect of over 55% in size; further: potency means the concentration at half of the fitted maximal effect)
How it was run: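 MDA-kb2 breast carcinoma cells carrying MMTV-luciferase (AR/GR responsive) were co-treated with compounds and the agonist R1881 for 16 h at 37C. Inhibition read as ONE-Glo luminescence; CellTiter-Fluor fluorescence measured in parallel for cytotoxicity.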

[10] = qHTS assay to identify small molecule antagonists of the thyroid receptor (TR) signaling pathway - cell viability counter screen (AID 743064); further: nearly all actives have a fitted effect of over 50% in size
How it was run: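 Same-well viability check: GH3.TRE-Luc cells stimulated with 1 nM T3 alongside test compound for 23.5 h, followed by CellTiter-Fluor fluorescence.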

[11] = qHTS assay to identify small molecule antagonists of the thyroid receptor (TR) signaling pathway (AID 743065); further: nearly all actives have a fitted effect of over 55% in size; further: potency means the concentration at half of the fitted maximal effect
How it was run: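 GH3.TRE-Luc rat pituitary cells (two TREs driving luciferase) were dosed with compound, then stimulated with 1 nM T3 (final) for 23.5 h at 37 C. ONE-Glo luminescence was the read-out, with CellTiter-Fluor fluorescence as the cytotoxicity counter-screen.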

[12] = test system: thyroid hormone receptor (rat, GH3 cells); assay: qHTS assay to identify small molecule agonists of the thyroid receptor (TR) signaling pathway (AID 743066; calls by dose curve)
[13] = qHTS assay to identify small molecule antagonists of the estrogen receptor alpha (ER-alpha) signaling pathway - cell viability counter screen (AID 743074; calls by dose curve;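 further: HEK293 cells carrying ER-alpha-UAS-bla reporter stimulated with 17beta-estradiol; nearly all actives have a fitted effect of over 45% in size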)
[14] = target: Estrogen receptor (Homo sapiens) (UniProt P03372); assay: qHTS assay to identify small molecule agonists of the estrogen receptor alpha (ER-alpha) signaling pathway (AID 743075; calls by dose curve;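 further: HEK293 GripTite cells with ER-alpha and UAS-driven beta-lactamase reporter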; further: potency means the concentration at half of the fitted maximal effect)
[15] = target: Estrogen receptor (Homo sapiens) (UniProt P03372); assay: qHTS assay to identify small molecule agonists of the estrogen receptor alpha (ER-alpha) signaling pathway using the BG1 cell line (AID 743079); further: nearly all actives have a fitted effect of over 20% in size; further: potency means the concentration at half of the fitted maximal effect
[16] = qHTS assay to identify small molecule antagonists of the estrogen receptor alpha (ER-alpha) signaling pathway using the BG1 cell line (AID 743080; calls by dose curve;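 further: BG1 cells stimulated with 17beta-estradiol alongside compound; nearly all actives have a fitted effect of over 25% in size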)
How it was run: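 BG1-Luc-4E2 cells (endogenous full-length ER-alpha, stable 4×ERE-luciferase) were starved 5 days in phenol-red-free medium with 10% charcoal-stripped FBS, plated 24 h, then given compound plus 17beta-estradiol for 21.5 h at 37 C; ONE-Glo luminescence read after 30 min.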

[17] = qHTS assay to identify small molecule antagonists of the estrogen receptor alpha (ER-alpha) signaling pathway using the BG1 cell line - cell viability counter screen (AID 743081);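 further: compound given together with 17beta-estradiol as the ER stimulus; nearly all actives have a fitted effect of over 45% in size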
[18] = target: Aromatase (Homo sapiens) (UniProt P11511); assay: qHTS assay to identify aromatase inhibitors (AID 743083); further: nearly all actives have a fitted effect of over 55% in size; further: potency means the concentration at half of the fitted maximal effect
[19] = target: Estrogen receptor (Homo sapiens) (UniProt P03372); assay: qHTS assay to identify small molecule antagonists of the estrogen receptor alpha (ER-alpha) signaling pathway (AID 743069; active means well fitted curve in the direction sought with a large enough effect in the signal ratio in the repeat runs, not every such curve was filed as active; inconclusive means weak or mixed curves, or effect the other way; inactive means no such curve, though single readings can be large or run the other way; the % refers to the signal ratio)
How it was run: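 Beta-lactamase FRET fluorescence is read after 2 hr at room temperature with LiveBLAzer B/G substrate. Before that, ER-alpha-bla HEK293 cells sit 4 hr after plating, then receive compound plus 17beta-estradiol and incubate 18 hr at 37C.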

[20] = target: Androgen receptor (Homo sapiens) (UniProt P10275); assay: qHTS assay to identify small molecule agonists of the androgen receptor (AR) signaling pathway (AID 743036; active means well fitted activation curve with a large enough effect in the signal ratio in the repeat runs, with a control signal flat, not every such curve was filed as active; inconclusive means weak or mixed curves, or effect the other way; inactive means no such curve, though single readings can be large or run the other way; the % refers to the signal ratio)
How it was run: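 Agonist activity was scored by beta-lactamase reporter fluorescence in stably transfected HEK293 cells exposed to compounds for 16 h at 37C and 5% CO2. Substrate loading took 2 h at room temperature.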

Chain of Androgen receptor (Homo sapiens) (P10275 whole entry, looked up): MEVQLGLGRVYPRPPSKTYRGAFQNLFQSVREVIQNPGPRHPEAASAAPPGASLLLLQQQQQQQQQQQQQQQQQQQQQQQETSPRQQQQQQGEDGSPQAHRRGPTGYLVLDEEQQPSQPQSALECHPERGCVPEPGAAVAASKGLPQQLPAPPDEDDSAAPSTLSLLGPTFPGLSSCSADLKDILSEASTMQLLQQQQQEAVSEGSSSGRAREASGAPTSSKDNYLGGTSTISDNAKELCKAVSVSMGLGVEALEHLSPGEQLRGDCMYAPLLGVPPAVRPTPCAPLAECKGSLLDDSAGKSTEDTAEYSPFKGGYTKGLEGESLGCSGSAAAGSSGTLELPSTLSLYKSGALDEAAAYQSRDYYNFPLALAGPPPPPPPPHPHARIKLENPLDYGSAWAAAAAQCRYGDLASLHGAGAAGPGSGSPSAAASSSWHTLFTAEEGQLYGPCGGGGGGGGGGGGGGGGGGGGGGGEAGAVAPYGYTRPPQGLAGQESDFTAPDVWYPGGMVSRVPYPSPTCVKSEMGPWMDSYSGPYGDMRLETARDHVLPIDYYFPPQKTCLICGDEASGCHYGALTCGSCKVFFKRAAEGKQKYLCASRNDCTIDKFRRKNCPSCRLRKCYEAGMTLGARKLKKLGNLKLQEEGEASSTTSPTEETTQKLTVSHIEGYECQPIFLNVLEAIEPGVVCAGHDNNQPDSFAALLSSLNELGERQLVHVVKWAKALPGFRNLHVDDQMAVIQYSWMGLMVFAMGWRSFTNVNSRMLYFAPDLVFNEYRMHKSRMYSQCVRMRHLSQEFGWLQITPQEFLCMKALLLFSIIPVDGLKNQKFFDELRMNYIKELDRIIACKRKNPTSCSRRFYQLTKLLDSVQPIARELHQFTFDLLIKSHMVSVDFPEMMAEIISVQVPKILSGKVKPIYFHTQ
Chain of Aromatase (Homo sapiens) (P11511 whole entry, looked up): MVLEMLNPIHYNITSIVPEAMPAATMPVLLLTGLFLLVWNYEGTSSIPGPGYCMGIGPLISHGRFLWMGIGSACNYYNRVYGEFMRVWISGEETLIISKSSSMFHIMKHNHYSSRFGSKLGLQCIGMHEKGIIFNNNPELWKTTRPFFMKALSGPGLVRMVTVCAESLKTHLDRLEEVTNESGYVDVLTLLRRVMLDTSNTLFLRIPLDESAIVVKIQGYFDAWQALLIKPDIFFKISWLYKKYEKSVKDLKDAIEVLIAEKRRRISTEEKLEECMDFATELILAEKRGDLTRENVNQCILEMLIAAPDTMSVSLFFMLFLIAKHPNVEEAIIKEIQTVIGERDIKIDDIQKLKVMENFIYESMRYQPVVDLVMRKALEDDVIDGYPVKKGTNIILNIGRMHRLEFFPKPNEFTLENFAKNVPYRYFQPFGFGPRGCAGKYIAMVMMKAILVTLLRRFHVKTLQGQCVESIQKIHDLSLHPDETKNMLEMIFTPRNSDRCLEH
Chain of Estrogen receptor (Homo sapiens) (P03372 whole entry, looked up): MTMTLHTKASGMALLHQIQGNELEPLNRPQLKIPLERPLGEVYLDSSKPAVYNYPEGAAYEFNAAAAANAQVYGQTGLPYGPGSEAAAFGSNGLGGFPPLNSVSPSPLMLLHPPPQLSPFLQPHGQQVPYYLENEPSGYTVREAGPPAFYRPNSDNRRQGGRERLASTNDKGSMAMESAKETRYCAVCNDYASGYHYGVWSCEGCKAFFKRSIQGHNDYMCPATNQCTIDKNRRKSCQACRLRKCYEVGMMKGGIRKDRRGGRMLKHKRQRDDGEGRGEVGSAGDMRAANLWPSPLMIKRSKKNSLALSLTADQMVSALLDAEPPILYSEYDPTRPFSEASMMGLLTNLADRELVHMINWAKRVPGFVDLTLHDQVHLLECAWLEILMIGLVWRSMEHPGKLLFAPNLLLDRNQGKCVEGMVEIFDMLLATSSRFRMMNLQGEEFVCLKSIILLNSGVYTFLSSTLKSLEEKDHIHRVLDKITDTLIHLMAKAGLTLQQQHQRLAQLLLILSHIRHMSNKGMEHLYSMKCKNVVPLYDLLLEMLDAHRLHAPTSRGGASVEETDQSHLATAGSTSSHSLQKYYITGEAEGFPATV

For `COP(=S)(OC)Oc1cc(Cl)c(Cl)cc1Cl`, the Potency [1] was “inactive”, the Potency [2] was “inactive” and the Potency [3] was “inactive”. For the same compound, the Potency [4] was “inactive”, the Potency [5] was “inactive” and the Potency [6] was “inactive”. For the same compound, the Potency [7] was “inactive”, the Potency [8] was “inactive” and the Potency [9] was “inactive”. The Potency [10] was “inactive”, the Potency [11] was “inactive” and the Potency [12] was “inactive”. The Potency [13] was “inactive”, the Potency [14] was “inactive” and the Potency [15] was “inactive”. The Potency [16] was “inactive”, the Potency [17] was “inactive” and the Potency [18] was “inactive”.
For `N#CCCCl`, the Potency [1] was “inactive”, the Potency [2] was “inactive” and the Potency [3] was “inactive”. For the same compound, the Potency [4] was “inactive”, the Potency [5] was “inactive” and the Potency [8] was “inactive”. For the same compound, the Potency [10] was “inactive”, the Potency [11] was “inactive” and the Potency [12] was “inactive”. The Potency [13] was “inactive” and the Potency [17] was “inactive”.
For `CC(C)NC(C)C`, the Potency [1] was “inactive”, the Potency [2] was “inactive” and the Potency [3] was “inactive”. For the same compound, the Potency [4] was “inactive”, the Potency [5] was “inactive” and the Potency [8] was “inactive”. The Potency [10] was “inactive”, the Potency [12] was “inactive” and the Potency [19] was “inactive”. The Potency [13] was “inactive”, the Potency [14] was “inactive” and the Potency [15] was “inactive”. The Potency [16] was “inactive”, the Potency [17] was “inactive” and the Potency [18] was “inactive”.
With `CCc1cccc(CC)c1N(COC)C(=O)CCl` the Potency [1] was “inactive”, the Potency [2] was 19.3 µM (active) and the Potency [3] was 5.91 µM (active) and 5.45 µM (active). The Potency [4] was 29.6 µM (active) and 10.9 µM (active), the Potency [5] was “inactive” and the Potency [6] was 26.7 µM (active) and 38.9 µM (active). The Potency [20] was “inactive”, the Potency [7] was “inactive” and the Potency [8] was “inactive”. For the same compound, the Potency [9] was 61.1 µM (active), the Potency [10] was “inactive” and the Potency [11] was 54.5 µM (active). The Potency [12] was “inactive”, the Potency [13] was “inactive” and the Potency [14] was “inactive”. The Potency [15] was “inactive”, the Potency [16] was “inactive” and the Potency [17] was “inactive”. For the same compound, the Potency [18] was 61.1 µM (active).
For `C=C(C)C(=O)OCC1CO1` (stereo unspecified), the Potency [1] was “inactive”, the Potency [2] was “inactive” and the Potency [3] was “inactive”. The Potency [4] was “inactive”, the Potency [5] was “inactive” and the Potency [8] was “inactive”. For the same compound, the Potency [10] was “inactive”, the Potency [11] was “inactive” and the Potency [12] was “inactive”. The Potency [19] was “inactive”, the Potency [13] was “inactive” and the Potency [14] was “inactive”. For the same compound, the Potency [15] was “inactive”, the Potency [16] was “inactive” and the Potency [17] was “inactive”. For the same compound, the Potency [18] was “inactive”.
For `CC(C)c1ccc(CO)cc1`, the Potency [1] was “inactive”, the Potency [2] was “inactive” and the Potency [3] was “inactive”. The Potency [4] was “inactive”, the Potency [5] was “inactive” and the Potency [6] was “inactive”. The Potency [8] was “inactive”, the Potency [10] was “inactive” and the Potency [11] was “inactive”. For the same compound, the Potency [12] was “inactive”, the Potency [19] was “inactive” and the Potency [13] was “inactive”. The Potency [14] was 43.7 µM [inconclusive] (active) and inactive, the Potency [15] was 54.5 µM (active) and inactive and the Potency [16] was “inactive”. The Potency [17] was “inactive” and the Potency [18] was “inactive”.
